From PubChem
A selection: hits, their analogues and other compounds. The true share with any hit is near 1.6%.
Mito fusion act = qHTS Assay for Small Molecule Inhibitors of Mitochondrial Division or Activators of Mitochondrial Fusion; 0.23% of 320,000 active; Potency, µM (series often up to 46.1 µM), inactives show top-dose growth rescue (activation), hits mostly activators; S. cerevisiae fusion-defective mutant growth rescue, CellTiterGlo 48 h; further: % of control where 0% means no effect; nearly all actives have a fitted effect of over 45% in size
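Temperature-sensitive fusion-defective S. cerevisiae (e.g. fzo1-1, mgm1-5) were grown with compound in YPEG medium (3% ethanol, 3% glycerol) for 48 hours at 37C. Growth rescue was measured as viability by CellTiterGlo luminescence after 10 minutes at ambient.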
ALOX12 inh = Primary qHTS assay for inhibitors of human arachidonate 12S-lipoxygenase (ALOX12): Round 2; Polyunsaturated fatty acid lipoxygenase ALOX12 (Homo sapiens), P18054; purified 12hLO, xylenol orange hydroperoxide absorbance; Potency, µM (titrated, usually from 108 µM), without a hit: at the top dose activity change, negative = inhibition, usual class: inhibitors; 1.1% of 580,000 active; further: on the % scale 0 is the no-effect control and ±100 the full control effect
Target sequence (P18054 whole entry, looked up): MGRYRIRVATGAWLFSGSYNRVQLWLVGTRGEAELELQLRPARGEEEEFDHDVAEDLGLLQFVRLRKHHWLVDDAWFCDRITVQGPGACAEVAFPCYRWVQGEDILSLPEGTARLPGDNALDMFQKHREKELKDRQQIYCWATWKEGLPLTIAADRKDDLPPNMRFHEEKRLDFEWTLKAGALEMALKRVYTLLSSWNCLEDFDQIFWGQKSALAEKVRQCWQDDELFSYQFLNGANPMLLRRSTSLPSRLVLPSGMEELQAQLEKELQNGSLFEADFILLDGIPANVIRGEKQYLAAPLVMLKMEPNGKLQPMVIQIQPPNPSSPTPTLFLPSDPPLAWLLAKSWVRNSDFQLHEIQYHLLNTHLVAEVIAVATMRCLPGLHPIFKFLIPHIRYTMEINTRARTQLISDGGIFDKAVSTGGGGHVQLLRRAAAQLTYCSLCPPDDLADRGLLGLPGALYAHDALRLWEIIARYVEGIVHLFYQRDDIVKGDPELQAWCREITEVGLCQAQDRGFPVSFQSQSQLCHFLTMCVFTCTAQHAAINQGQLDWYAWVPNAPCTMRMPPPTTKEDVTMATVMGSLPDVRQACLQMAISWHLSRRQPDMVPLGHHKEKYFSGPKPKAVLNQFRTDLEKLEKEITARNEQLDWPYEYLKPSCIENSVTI
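Hydroperoxide product was detected by ferrous iron/xylenol orange as the 573 to 405 nm absorbance ratio. Arachidonic acid at 40 uM (final) was turned over for 30 min at room temperature by 150 nM human 12hLO, pH 7.0 Hepes buffer, after 15 min compound preincubation.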
FUS yeast rescue = qHTS for Suppressors of FUS Proteinopathy: Primary screen using FUS-linked yeast assay. S. cerevisiae FUS-expressing, growth rescue, OD600, 24 h. Potency, µM (highest dose often 76.6 µM), hits mostly activators. 0.24% of 390,000 active;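 further: plate controls were DMSO vehicle for no effect and reference control for full effect; nearly all actives have a fitted effect of over 55% in size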
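Cultures pregrown in 2.5% raffinose medium are shifted to minimal medium containing 2% galactose to express toxic FUS. Compounds are tested at several concentrations. After 24hr at 30C, growth is quantified at 600 nm absorbance.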
gsp antagonist = qHTS for Antagonists of gsp, the Etiologic Mutation Responsible for Fibrous Dysplasia/McCune-Albright Syndrome: qHTS; gsp-mutant cells, cAMP HTRF, 30 min; Potency, µM (top dose mostly 76.9 µM), for inactives: top-dose activity change, negative = inhibition, hits mostly inhibitors; 0.4% of 340,000 active; calls by dose curve; cell line not stated here;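 further: intracellular cAMP measured with PDE inhibitor Ro 20-1724 present during compound exposure; on the % scale 0 is the no-effect control and ±100 the full control effect; nearly all actives have a fitted effect of over 65% in size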
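Cells, 2000/well, grown 16–24 h in DMEM 10% FBS with 0.5 mg/ml G418, then compounds plus […] (300 uM addition stock), 30 min at 37C. cAMP read by HTRF (cAMP-d2 and anti-cAMP antibody-K in lysis buffer) after 30 min RT.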
gsp ag = qHTS for Agonist of gsp, the Etiologic Mutation Responsible for Fibrous Dysplasia/McCune-Albright Syndrome: qHTS. gsp mutant cells, cAMP HTRF, 30 min. Potency, µM (top dose mostly 76.9 µM), for inactives: at the highest dose activation (cAMP increase), most hits filed as activators. 0.13% of 340,000 active; active means well fitted activation curve with a large enough effect; inconclusive means small, poorly fitted or top-dose-only effect, or another doubt; inactive means no such curve, though single readings can be large or run the other way; cell line not stated here;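 further: phosphodiesterase inhibitor Ro 20-1724 added with compounds to block cAMP breakdown; nearly all actives have a fitted effect of over 60% in size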
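Cells stably selected in G418 were plated at 2000/well, grown 16-24 hr, then given compounds in DMSO with the PDE inhibitor […] (300 uM solution added) for 30 min at 37C; cAMP was read by HTRF.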
* = called active by the depositor; i = inactive; ? = inconclusive; · = not tested or not shown; ! = not confirmed by another sample; [ ] = dose if it differs, or a comment. Unless noted, the call rests on the fitted dose curve; in most records, active means well fitted curve in the direction sought with a large enough effect; inconclusive means small, poorly fitted or top-dose-only effect, or another doubt; inactive means no such curve, though single readings can be large; an effect the other way counts as inactive or inconclusive. Potency means the concentration at half of the fitted maximal effect.

SMILES	Mito fusion act	ALOX12 inh	FUS yeast rescue	gsp antagonist	gsp ag
O=C1NC2c3c(Cl)sc(Cl)c3C(=O)C2O1 (configuration not stated)	·	40µM*	·	-3%	?
Cc1ccc(SCc2cc(=O)c3c(=O)n(-c4ccccc4)[nH]c3[nH]2)cc1	-2%	35µM*	?	4%	-9%[15.4 µM]
C/C=C/C=C/C(=O)N1CC[C@]23c4ccccc4N[C@H]4N(C)c5cccc6c5[C@]42CCN([C@H]6C2OC2(C)C)[C@H]13 (some centres not stated)	27%	-14%	16µM*	-18%	-20%
O=C1OCCN1CCNc1ccc(-c2nc(-c3ccccc3F)no2)cn1	·	8%	·	·	·
CO[C@@H]1CO[C@H]2[C@@H]1OC[C@@H]2NC(=O)Nc1cccc(C(F)(F)F)c1	·	28%[176 µM]	·	·	·
Cc1ccc2c(c1)CCCN2C(=O)c1c(C)noc1C	-12%	14%	i	-4%	?
FC(F)(F)c1ccccc1-c1cc(NCc2cccnc2)ncn1	·	45µM*	·	·	·
CCOc1cc(-c2noc(-c3nnn4c3COC(c3ccc(F)cc3)C4)n2)ccc1OC (configuration not stated)	·	-4%	·	·	·
CC1=NN(c2ccccc2)C(=O)C1C(=S)SC1CC(=O)NC1=O (configuration not stated)	·	?	i	·	5%
CCCc1nc(N2CCOCC2)c(C#N)c2c1CCCC2	16%	-19%	i	-1%	-2%
CC(C)Oc1ccc(CNC(=O)c2cc(-c3ccncc3)cn2C)cc1	·	11%	·	·	·
CSc1ccc(Cl)c(C(=O)NC(C)c2ccncc2)c1 (configuration not stated)	·	-2%	·	·	·
O=C(OCC(=O)N1CCN(C(=O)c2ccco2)CC1)c1cc(-c2ccco2)nc2ccccc12	-1%	4.5µM*	?	?	-25%
Cc1ccc(-n2c(-c3ccccc3)cc(/C=N/NC(=O)CC#N)c2-c2ccccc2)cc1	12%	15%	·	·	·
COc1ccc(-n2c(SCc3nc4ccccc4[nH]3)nc3ccccc3c2=O)cc1	·	·	35µM*	·	·
Cc1nnc(NC(=O)CSc2cn(Cc3ccccc3)c3ccccc23)s1	2%	33%	i	-13%	16µM*
CCOc1ccc(NC(=O)c2cnn3c2NC(c2ccc(OC)cc2)=CC3c2ccccc2)cc1 (configuration not stated)	·	1%	·	·	·
Cc1nn2c(c1-c1cccnc1N1CCOCC1)N(CCC(C)C)CCC2	·	18µM*	·	·	·
O=C(Cc1ccc(Cl)cc1)N1CCC2(CC1)NC(=O)N(c1ccc(F)cc1)N2	·	2.5µM*	·	·	·
O=C(/C=C/c1ccco1)N1CCC(Cc2ccccc2)CC1	-4%	13%	i	-1%	-6%[15.4 µM]
CC(=O)Nc1sc2c(c1C(=O)N1CCOCC1)CCCCC2	1%	0%	i	10%	5%
Cc1ccc(Sc2oc(/C=C(/C#N)c3nc4ccccc4[nH]3)cc2Br)cc1	·	-12%	·	·	·
Cc1cccc(CNc2ccnc(-c3ccc(N(C)C)cc3)n2)c1	·	-30%	·	·	·
Oc1c(Br)cc(Cl)cc1Cc1cc(Cl)cc(Br)c1O	·	28µM*	·	·	·
O=C(Nc1ccccc1[N+](=O)[O-])C(F)(F)C(F)(F)C(F)(F)F	·	1%	·	·	·
SMILES	Mito fusion act	ALOX12 inh	FUS yeast rescue	gsp antagonist	gsp ag
Cc1sc(NC(=O)Cn2cnc3c2c(=O)n(C)c(=O)n3C)nc1-c1ccc(OC(F)F)cc1	·	-7%	·	·	·
O=C(N/N=C/c1sc(N2CCOCC2)nc1-c1ccccc1)c1ccccc1O	9%	-27%	i	40µM*	9%
CCC(=O)N(c1ccc(C(=O)O)cc1)c1nc(-c2ccc(OC)cc2)c(C)s1	5%	-8%	i	25µM*	?
Fc1ccc2nc(Nc3nc4cc5c(cc4s3)OCCO5)sc2c1	13µM*	-1%	·	1%	-2%
C=CCn1c(SCC(=O)N2CCc3ccccc3C2)nc2sc(C)c(C)c2c1=O	13µM*	-1%	i	-16%	?
CCOc1cccc(C(=O)Nc2ccc(N3CCCC3)cc2)c1	-1%	0%	i	-5%	13%
O=C(CCc1ccnc(N2CCOCC2)c1)Nc1ccc2c(c1)OCO2	·	21%	·	·	·
CCOc1ccccc1CN1CCC2(CCN([S+](=O)([O-])c3cccc(C(F)(F)F)c3)CC2)Oc2ccccc21	·	-5%	·	·	·
Cc1ccc(/C=C2\SC(=S)N(CCC(=O)NNS(=O)(=O)c3ccccc3)C2=O)cc1	3%	-5%	i	50µM*	-14%[15.4 µM]
Oc1ccc(CNc2ccccc2F)c2cccnc12	-8%	2.2µM*!	i	-1%	4%
C/C=C/C=C/C(=O)NCc1cccc(OC)c1	·	-3%	·	·	·
COc1ccc2c(C)cc(SCC(=O)NC3CCCC3)nc2c1	·	?	i	14%	11µM*
CCN(Cc1cccc(C)c1)Cn1ncc2cn(-c3ccccc3)nc2c1=O	·	-29%	·	·	·
Nc1ccc(N2CCN(c3cccc(Cl)c3)CC2)cc1	4µM*	?	·	-5%	0%
CN(C)c1ncnc2scc(-c3ccc(F)cc3)c12	·	10%	·	·	·
O=C(Oc1c(Cl)cc(Cl)c2cccnc12)c1ccco1	?	7.1µM*	·	2%	?
O=C1CCCC2=C1C(c1ccc(Br)cc1)c1c([nH]c(=S)[nH]c1=O)N2 (configuration not stated)	10%	?	?	-21%	-15%
Cc1ccc(Nc2n[nH]c(=S)s2)cc1	·	32µM*	i	·	?
CCn1c(C)nc2cc(C(=O)NNS(=O)(=O)c3ccccc3F)ccc21	2%	4.5µM*	i	2%	-8%
C=CCN(C(=O)C1CC(=O)N(C2CCCC2)C1)c1nc(-c2ccc(S(C)(=O)=O)cc2)cs1 (configuration not stated)	4%	9%	·	40µM*	5%
O=C(Nc1ccc(N2CCN(C(=O)c3ccccc3)CC2)cc1)c1cc([N+](=O)[O-])ccc1N1CCOCC1	-2%	-12%	35µM*	-8%	-75%
CCOc1ccc(C(=O)N2CCC3(CC2)NC(=O)N(c2ccc(F)cc2)N3)cc1	·	2.2µM*	·	·	·
COc1ccccc1NC(=O)N1CCc2cc(OC)c(OC)cc2C1CNC(=O)c1ccccc1 (configuration not stated)	·	2%	·	·	·
